Measured values taken from PubChem BioAssay (NCI).
About 83,000 compounds went through this panel and 20% of them were active in at least one assay; those are over-represented in the sample as a whole.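 Each cell line was grown in a 96-well plate and treated with one concentration of compound for 48 hours. Values below 10 were considered active.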 Unmarked numbers belong to inactive results. The source made the active and inactive calls.

Key:
Test in all cases: NCI-60 one-dose screen, 48 h (100 = growth as untreated, 0 = no growth, -100 = all killed)
Conditions in all cases: 10 µM unless noted
DU-145 prostate = system: DU-145 prostate
K-562 leukemia = system: K-562 leukemia
MALME-3M melanoma = system: MALME-3M melanoma
MDA-MB-231 breast = system: MDA-MB-231 breast
RXF 393 renal = system: RXF 393 renal
SF-268 CNS = system: SF-268 CNS
SF-295 CNS = system: SF-295 CNS
SF-539 CNS = system: SF-539 CNS
UACC-257 melanoma = system: UACC-257 melanoma
M14 melanoma = system: M14 melanoma

Row | Compound | growth (DU-145 prostate) | growth (K-562 leukemia) | growth (MALME-3M melanoma) | growth (MDA-MB-231 breast) | growth (RXF 393 renal) | growth (SF-268 CNS) | growth (SF-295 CNS) | growth (SF-539 CNS) | growth (UACC-257 melanoma) | growth (M14 melanoma)
1 | COc1ccc(C2(SCCNCc3cc(N(C)C)ccn3)c3ccccc3C=Cc3ccccc32)cc1 | 18.1% | 2.08% (active) | -1.5% (active) | -29.2% (active) | 8.16% (active) | 28.2% | 1.44% (active) | -67.7% (active) | 41.1% | -44.7% (active)
2 | Cc1ccc2c(c1)nc(-c1ccccc1)n2CC(=O)N=Nc1c(O)[nH]c2ccc(Br)cc12 | -10.8% (active) | -7.04% (active) | -85.7% (active) | -76.4% (active) | -79.9% (active) | 0.768% (active) | -80.6% (active) | -91.1% (active) | -51.5% (active) | -54.6% (active)
3 | COc1cc(C2CC(c3cc(OC)c(OC)c(OC)c3)=NN2C(C)=O)ccc1OCc1ccccc1 (stereo not given) | 40.4% | 18.6% | 43.1% | 64% | 31.4% | 47.8% | 24.6% | 51.7% | 48.8% | 36.9%
4 | COc1ccccc1C(=O)NN1C(=O)/C(=C/C2=Cc3ccccc3OC2)SC1=S | 112% | 101% | 99.3% | 102% | 114% | 109% | 109% | 95.4% | 108% | 99.3%
5 | CC(=O)Nc1ccc(-n2cnc3cc(-c4ccc(O)cc4)ccc32)cc1C(F)(F)F | 23% | 25% | 19.1% | 42.7% | 26% | 21.7% | -13.7% (active) | 24.2% | 39.7% | 30.3%
6 | Cn1cc(-c2cc3nc(-c4c[nH]c5ccc(Br)cc45)cc(N)n3n2)c2ccccc21 | -85.7% (active) | 0.783% (active) | -73.4% (active) | -63.2% (active) | -89.4% (active) | -32.7% (active) | -81.8% (active) | -89.7% (active) | -84.6% (active) | -85.5% (active)
7 | COc1cc2c(c(OC)c1OC)C(=O)CC(c1cccc(NC(=O)[C@@H](N)CC(C)C)c1)O2 (stereo not given in full) | 100% | 80.6% | 95.5% | 99.9% | 101% | 95.1% | 101% | 97.3% | 94.1% | 116%
8 | CCCCSc1nc(NCCc2c[nH]c3ccccc23)c(C#N)c(-c2ccccc2)n1 | 54% | 8.19% (active) | 86.9% | 18.3% | -8.31% (active) | 39.9% | 48.4% | 46.6% | 81.4% | 60.1%
9 | CCOc1ccc(C(=O)NC(=S)Nc2ccc(S(N)(=O)=O)cc2)cc1 | 105% [100 µM] | 98.1% [100 µM] | 87.6% [100 µM] | 102% [100 µM] | 102% [100 µM] | 102% [100 µM] | 104% [100 µM] | 91.7% [100 µM] | 90.6% [100 µM] | 102% [100 µM]
10 | C/C(=N\N=C1/C(=O)Nc2ccc(Cl)cc21)c1ccc2c(c1)Nc1ccccc1S2 | -56.3% (active) | 10% | -19.6% (active) | -2.47% (active) | -11.5% (active) | 35.7% | -27.4% (active) | 3.26% (active) | 10.1% | -20.8% (active)
11 | CC(=O)OCC1OC(OC2C(COC(C)=O)OC(n3cc(COc4ccc5ccc(=O)oc5c4)nn3)C(OC(C)=O)C2OC(C)=O)C(OC(C)=O)C(OC(C)=O)C1OC(C)=O (stereo not given) | 108% | 92.1% | 101% | 101% | 90.5% | 91.8% | 113% | 100% | 112% | 107%
12 | COc1ccc(-c2nc3ccc(C(=O)NN4C(=O)c5ccc([N+](=O)[O-])cc5C4=O)cc3[nH]2)cc1 | 109% | 102% | 87.9% | 90.1% | 68.4% | 105% | 88.2% | 91.1% | 94.2% | 93.7%
13 | CC1(C)CC[C@]2(C(=O)O)CC[C@]3(C)C(=CCC4[C@@]5(C)C[C@@H](O)[C@@H]6OC(c7ccccc7F)OC[C@@]6(C)C5CC[C@]43C)C2C1 (stereo not given in full) | 20% | 12.8% | 28.6% | 20.5% | -14.5% (active) | 14.3% | -0.465% (active) | 5.14% (active) | 24.2% | 17.8%
